Screens as filed in PubChem.
A selection: hits, their analogues and other compounds. The true share with any hit is near 21%.
Shiga inhibitor = A qHTS for Small Molecule Inhibitors of Shiga Toxin | Vero cells, Shiga toxin protein synthesis inhibition reporter | inhibition, % at 38.7 µM | actives 9.2% (n = 290,000); in the data active = inhibition mostly above about 28%, no sharp cut-off; inactive = mostly below about 43%; also: 0% is about no effect
NS1 inh = qHTS Assay for Inhibitors of Influenza NS1 Protein Function | Potency, µM (doses to about 46.1 µM), for inactives: at the top dose activity, positive = more growth | actives 0.4% (n = 270,000); calls by dose curve; also: potency is read from the fitted curve at half-maximal effect; actives are rising curves; nearly all actives have a fitted effect of over 50% in size
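OD600 was taken as the measure of yeast growth restored by compound in an NS1-expressing S. cerevisiae strain. Cells had been washed out of glucose medium and diluted 1:100 into galactose -URA medium, pH 6.0.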
Cycloheximide cs = Cycloheximide Counterscreen for Small Molecule Inhibitors of Shiga Toxin. AID 2314, 2010. cell reporter, cycloheximide protein synthesis inhibition counterscreen. max response, %. actives 12% (n = 300,000); in the data active = max response mostly above about 13%, no sharp cut-off; inactive = mostly below about 14%; also: read at 38.3 µM for the half of the compounds with a filed dose; 0% is about no effect
Sm TGR inh = qHTS Assay for the Inhibitors of Schistosoma Mansoni Peroxiredoxins | Schistosoma mansoni thioredoxin glutathione reductase (TGR), Q962Y6 | purified TGR, DTNB reduction, TNB absorbance 405 nm | Potency, µM (series often up to 114 µM), without a hit: top-dose activity change, negative = inhibition, usual class: inhibitors | actives 3% (n = 360,000); also: potency is read from the fitted curve at half-maximal effect; % is scaled to controls: 0 for no effect and ±100 for the full control effect; nearly all actives have a fitted effect of over 60% in size
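TGR 20 nM + NADPH 100 uM (dispensed conc.), cpd preinc 15 min RT; start with NADPH (500 uM addition) then DTNB (15 mM addition). Kinetic TNB absorbance, 405 nm filter. Four-parameter Hill fit across titration.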
Pf growth 96h = Primary qHTS for delayed death inhibitors of the malarial parasite plastid, 96 hour incubation. actives 6.9% (n = 320,000). Potency, µM (titrated, usually from 28.7 µM), inactives show at the highest dose activity change, negative = inhibition, most hits filed as inhibitors. P. falciparum luciferase reporter growth, 96 h; also: potency is read from the fitted curve at half-maximal effect; % is scaled to controls: 0 for no effect and ±100 for the full control effect
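Erythrocytes infected with luciferase-expressing P. falciparum were dispensed at 2% hematocrit and 0.05% parasitemia (final), then incubated with compounds 96 hours at 37 C in 5% CO2. Luminescence after detection reagent addition reported growth.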
Pf growth 48h = Primary qHTS for delayed death inhibitors of the malarial parasite plastid, 48 hour incubation; P. falciparum luciferase growth in erythrocytes, 48 h; Potency, µM (doses to about 28.7 µM), for the others: top-dose activity change, negative = inhibition, actives largely listed as inhibitors; actives 5.9% (n = 310,000); also: potency is read from the fitted curve at half-maximal effect; % is scaled to controls: 0 for no effect and ±100 for the full control effect
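Growth was read as firefly luciferase luminescence after a 48 h, 37 C, 5% CO2 exposure of compounds to reporter-bearing P. falciparum cultures (0.1% parasitemia, 2% hematocrit final) in Albumax-supplemented RPMI 1640.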
An asterisk follows results filed as active; ? = inconclusive; · = no result shown; [ ] = another dose, or the depositor's remark. Unless noted, calls follow the shape of the dose curve; as a rule, active = well fitted curve in the direction sought with a large enough effect; inconclusive = small, poorly fitted or top-dose-only effect, or another doubt; inactive = no such curve, though single readings can be large; an effect the other way counts as inactive or inconclusive.

SMILES	Shiga inhibitor	NS1 inh	Cycloheximide cs	Sm TGR inh	Pf growth 96h	Pf growth 48h
O=C(Nc1ncccn1)c1cc(-c2cccc(Br)c2)nc2ccccc12	14	-6%	-1	9%	1.7µM*	?
COc1ccc(NC(=O)CSc2ccccc2)cn1	49*	·	27*	?	65%	40%
COC(=O)c1[nH]c2ccccc2c1NC(=O)CN1CCN(c2cccc(OC)c2)C(C)C1 (stereo unspecified)	-16	-45%	-1	4%	·	9.3µM*
COc1ccc(-c2cc(C(=O)N3CC4(C)CC3CC(C)(C)C4)no2)cc1OC (stereo unspecified)	-4	-52%	-3	8%	?	0.93µM*
CC(C)(C)OC(=O)N[C@@H](Cc1ccccc1)c1nnc(S(=O)(=O)Cc2cccc(F)c2)o1	33	-165%	21*	0.4µM*	?	?
CC#CC(=O)NCC1(N(C)Cc2ccccc2)Cc2ccccc2C1	8	12%	1	-1%	7.4µM*	-24%
COc1cccc(C2=CC(c3cccc(OC)c3OC)n3nnnc3N2)c1 (stereo unspecified)	41*	-33%	30*	40µM*	?	47%
CC(=O)C1=C(O)C(=O)N(c2ccc(C)cc2)C1c1ccc([N+](=O)[O-])cc1 (stereo unspecified)	-4	7%	-1	·	?	?
CC(=O)C1C(c2cccc(F)c2)NC(=O)NC1(O)C(F)(F)F (stereo unspecified)	-13	6%	1	17%	4.7µM*	-4%
CC(=O)c1cnc2nc(SCc3ccccc3C)nn2c1C	21	-18%	18*	-23%	8%	58%
CCc1noc(C)c1C(=O)Nc1nc2c(C)cc(C)cc2s1	·	·	·	4%	46%	4%
Cc1nc([N+](=O)[O-])c(Br)n1CC(=O)c1ccc(Br)cc1	-20	-149%	1	11µM*	?	·
CNC(=O)CCc1nc(-c2ccc(C(C)(C)C)cc2)no1	57	-8%	41*	-2%	?	193%
COC(=O)c1[nH]c2cc(OC)ccc2c1NC(=O)CCN1CCN(c2cccc(C)c2C)CC1	-21	-71%	-11	5%	-5%	2.6µM*
C/C(N)=C(/C#N)C(=O)COC(=O)c1cc(-c2cccc3ccccc23)nc2ccccc12	-11	12%	8	-1%	-29%	-26%
COc1ccccc1N1CCN(C(=O)/C=C/c2cccc([N+](=O)[O-])c2)CC1	-3	-4%	-2	6%	-15%	1%
CCCc1cc(=O)oc2cc(C)cc(OCC(=O)N3CCC(C(=O)O)CC3)c12	-7	-3%	-2	3%	36%	-1%
O=C(CSc1oc(-c2ccco2)nc1S(=O)(=O)c1ccc(F)cc1)NCC1CCCO1 (stereo unspecified)	-7	-2%	2	0%	?	8%
Cc1ccc(-n2nnnc2SCC(=O)NCC2(N3CCOCC3)CCCCC2)c(C)c1	·	·	·	-6%	?	13µM*
CCn1nc(-c2cccs2)nc2c(=O)n(C)c(=O)nc1-2	26*	-204%	26*	?	·	-10%
O=C1N2CCSC2=NC1(NS(=O)(=O)c1ccccc1)C(F)(F)F (stereo unspecified)	-12	-8%	-4	3%	1µM*	-12%
COC(=O)N/N=C/c1cn(Cc2ccc(F)cc2)c2ccccc12	7	5%	8	-20%	-7%	?
COc1ccc2c(c1)CC/C(=C\c1ccc(OC)c(Cn3nc(C)cc3C)c1)C2=O	-12	9%	-2	-9%	9%	·
CCN(c1ccccc1)S(=O)(=O)c1cc(C(=O)Nc2ccc(Br)cc2)ccc1F	65*	-3%	14*	7%	?	?
CN1CCN(C(=O)c2cc(-c3ccc(O)cc3)on2)CC1	·	19%	·	·	·	·
COc1cc(C2/C(=C(\O)c3ccc4c(c3)CC(C)O4)C(=O)C(=O)N2CCCn2ccnc2)cc(OC)c1OC (stereo unspecified)	-2	2%	-7	-11%	?	-1%
CCN(CC)c1ccc2cc(C=O)c(=O)oc2c1	41	-109%	24*	?	3%	17%
